In PubChem BioAssay (Tox21):
Where “and” joins values, the source holds several entries; their conditions need not be identical. Equal values may be shown once. Results filed as inconclusive are left out. Where a call stands in place of a potency, no number is given. Where a structure was tested more than once in an assay, its records may differ in their call. Calls of active or inactive are those of the source. Unless noted, calls follow the shape of the full dose curve.

Columns and labels:
[1] = Nuclear factor erythroid 2-related factor 2/antioxidant responsive element (Nrf2/ARE) small molecule agonists: luciferase reporter gene qHTS assay in human keratinocytes (AID 1919969); also: nearly all actives have a fitted effect of over 35% in size; also: potency is read from the fitted curve at half-maximal effect
[2] = biological target: Gonadotropin-releasing hormone receptor (Homo sapiens) (UniProt P30968); assay: Human gonadotropin-releasing hormone receptor (GnRHR) small molecule agonists, calcium flux assay in GnRHR-HEK293 cells (AID 1920063); also: nearly all actives have a fitted effect of over 35% in size
How it was run: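 Stable human GnRHR HEK293 line. 18 h plating, then calcium dye for 1 h at 37 C. Agonist-mode compound addition from DMSO stocks; fluorescence monitored 3 min.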

[3] = biological target: KiSS-1 receptor (Homo sapiens) (UniProt Q969F8); assay: Human kisspeptin (KISS1R) small molecule agonists, calcium flux assay in KISS1R-HEK293 cells (AID 1920064; active = well fitted activation curve with a large enough effect in the repeat runs)
How it was run: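 After overnight (18 h) culture at 37 C/5% CO2, human KISS1R-HEK293 cells received calcium dye for 1 h, then test compound; emission at 540 nm (excitation 480 nm) was tracked for 3 min.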

[4] = G protein-coupled receptor (GPCR) small molecule agonists, calcium flux assay: HEK293 wild type cell line counter screen (AID 1920065)
How it was run: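 Following 18 h incubation at 37 C/5% CO2, plates got calcium dye for 1 h; compounds, ATP or DMSO were then pinned in and fluorescence followed kinetically (480/540 nm).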

[5] = p53 small molecule agonists, cell-based qHTS assay with human liver microsomes (AID 1963577);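 also: p53 response element beta-lactamase reporter cells with liver microsomes plus NADPH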
How it was run: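 In this qHTS, p53 response-element beta-lactamase cells receive test compound together with a microsome/NADPH activating system (0.5 mg/mL final each) and are incubated 16 h at 37 C before LiveBLAzer fluorescence detection.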

[6] = p53 small molecule agonists, cell-based qHTS assay with rat liver microsomes (AID 1963578)
How it was run: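 Agonist mode in p53RE-bla reporter cells, with compounds co-incubated 16 h at 37 C alongside 0.5 mg/mL rat liver microsomes and 0.5 mg/mL NADPH (final), followed by a 2 h LiveBLAzer detection step.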

[7] = p53 small molecule agonists, cell-based qHTS assay with human liver microsomes: qHTS cell viability counter screen (AID 1963579); also: nearly all actives have a fitted effect of over 45% in size
How it was run: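 Metabolically activated exposure: compounds, human liver microsomes and NADPH (0.5 mg/mL final apiece) were added to p53RE-bla cells seeded 5 h earlier, left 16 h at 37 C, and then assessed for viability by CellTiter-Glo luminescence.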

[8] = p53 small molecule agonists, cell-based qHTS assay with rat liver microsomes: qHTS cell viability counter screen (AID 1963580); also: nearly all actives have a fitted effect of over 45% in size
How it was run: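 Cytotoxicity counter screen: intracellular ATP measured by CellTiter-Glo luminescence in the same wells as the beta-lactamase reporter read, on HCT-116 p53RE-bla cells exposed 16 h at 37 C to compounds with rat liver microsomes and NADPH, each 0.5 mg/mL final.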

[9] = p53 small molecule agonists, cell-based qHTS assay: qHTS cell viability counter screen (AID 1963581); also: nearly all actives have a fitted effect of over 45% in size
How it was run: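 qHTS counter screen: 16 h compound exposure at 37 C of p53RE-bla HCT-116 cells (4,000 per well, seeded 5 h prior), cell viability by ATP luminescence.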

[10] = p53 small molecule agonists, cell-based qHTS assay (AID 1963582; active = well fitted activation curve with a large enough effect in the signal ratio in the repeat runs, not every such curve was filed as active; the % refers to the signal ratio)
How it was run: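 Measured: fluorescence from cleaved LiveBLAzer substrate. System: p53RE-bla cells, 16 h compound treatment at 37 C, 2 h substrate step at room temperature.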

[11] = biological target: 5-hydroxytryptamine receptor 2A (Homo sapiens) (UniProt P28223); assay: 5-hydroxytryptamine receptor 2A (HTR2A) small molecule agonists, cell-based qHTS assay (AID 1963587); also: nearly all actives have a fitted effect of over 30% in size
How it was run: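 CHO cells stably expressing human HTR2A, plated 18 h, loaded with calcium dye 1 h at 37 C. Agonist mode: compounds added and intracellular calcium fluorescence recorded kinetically for 2 min at 1 sec intervals.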

[12] = cAMP Responsive Elements (CRE) small molecule agonists, cell-based qHTS assay (AID 1963590)
How it was run: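 Test agents in DMSO were incubated 3 h at 37 C/5% CO2 with CRE-bla HEK 293T cells seeded 18 h earlier; LiveBLAzer B/G FRET substrate was added and read after 2 h at room temperature.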

[13] = cAMP Responsive Elements (CRE) small molecule antagonists, cell-based qHTS assay (AID 1963591; active = well fitted inhibition curve with a large enough effect in the signal ratio in the repeat runs, not every such curve was filed as active; the % refers to the signal ratio)
How it was run: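 Reporter line CRE-bla HEK 293T in dialyzed-FBS DMEM; cells preincubated 18 h, treated 3 h with compound plus NKH477 (0.25 uM final); LiveBLAzer FRET, 2 h RT.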

[14] = biological target: Beta-2 adrenergic receptor (Homo sapiens) (UniProt P07550); assay: Adrenergic beta2 receptor (ADRB2) small molecule antagonists, cell-based qHTS assay (AID 1963592); also: series mostly up to about 92 µM; nearly all actives have a fitted effect of over 50% in size
How it was run: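 Assay format: CHO-ADRB2 cells, 18-20hr seeding at 37C/5% CO2, then compound plus 1nM isoproterenol agonist mix for 0.5hr RT. Homogeneous time-resolved fluorescence cAMP detection after 1hr, expressed as 665/615 nm ratio.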

[15] = biological target: D(2) dopamine receptor (Homo sapiens) (UniProt P14416); assay: Dopamine D2 receptor (DRD2) small molecule agonists, cell-based qHTS assay (AID 1963594); also: nearly all actives have a fitted effect of over 35% in size
How it was run: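 HEK293 cells stably expressing human DRD2, pre-treated with PDE inhibitor Ro20-1724 (0.1 mM final) and compound 10 min at room temperature, then stimulated with NKH477 (200nM […]) for 30 min. cAMP read by HTRF (665/620 nm).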

[16] = biological target: D(2) dopamine receptor (Homo sapiens) (UniProt P14416); assay: Dopamine D2 receptor (DRD2) small molecule antagonists, cell-based qHTS assay (AID 1963595; active = well fitted inhibition curve with a large enough effect in the signal ratio in the repeat runs, with a control signal flat; the % refers to the signal ratio)
How it was run: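 Human DRD2 antagonist qHTS measuring cAMP by HTRF. The cells are exposed to compound for 10 min, then to NKH477 (200 nM) and quinpirole (12 nM) for 30 min at RT, with Ro20-1724 (0.1 mM) present throughout.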

[17] = biological target: 5-hydroxytryptamine receptor 2A (Homo sapiens) (UniProt P28223); assay: 5-hydroxytryptamine receptor 2A (HTR2A) small molecule antagonists, cell-based qHTS assay (AID 1963586); also: nearly all actives have a fitted effect of over 45% in size
How it was run: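 CHO cells stably expressing human HTR2A were plated for 18 h at 37 C, then loaded with calcium dye for 1 h. Compounds were preincubated 5 min at room temperature before DOI (4 nM solution) was added. Kinetic fluorescence was read for 3 min.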

[18] = biological target: Muscarinic acetylcholine receptor M1 (Homo sapiens) (UniProt P11229); assay: Cholinergic receptor muscarinic 1 (CHRM1) small molecule antagonists, cell-based qHTS assay (AID 1963588); also: nearly all actives have a fitted effect of over 40% in size; also: potency is read from the fitted curve at half-maximal effect
How it was run: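 Compounds were tested at 15 concentrations in three independent runs. Dye-loaded CHRM1-CHO cells were exposed 5 min at room temperature before stimulation by acetylcholine added at 50nM. Intracellular calcium was read kinetically on FDSS for 3 min.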

[19] = biological target: Muscarinic acetylcholine receptor M1 (Homo sapiens) (UniProt P11229); assay: Cholinergic receptor muscarinic 1 (CHRM1) small molecule agonists, cell-based qHTS assay (AID 1963589); also: nearly all actives have a fitted effect of over 35% in size
How it was run: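 Kinetic fluorescence (1 s intervals) of calcium-sensitive dye in human M1 CHO cells after compound addition; cells pre-incubated 18 h at 37 C/5% CO2 and dye-loaded 1 h.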

[20] = biological target: Beta-2 adrenergic receptor (Homo sapiens) (UniProt P07550); assay: Adrenergic beta2 receptor (ADRB2) small molecule agonists, cell-based qHTS assay (AID 1963593);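 also: CHO cells stably overexpressing human ADRB2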
How it was run: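 CHO cells stably over-expressing ADRB2 were plated overnight at 37C, then dosed with compounds plus a stimulation mix containing 100uM IBMX and 25uM Ro-20-1724 for 0.5hr at room temperature. cAMP was measured by HTRF competition, 1hr.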

KiSS-1 receptor (Homo sapiens), sequence (Q969F8 whole entry, looked up): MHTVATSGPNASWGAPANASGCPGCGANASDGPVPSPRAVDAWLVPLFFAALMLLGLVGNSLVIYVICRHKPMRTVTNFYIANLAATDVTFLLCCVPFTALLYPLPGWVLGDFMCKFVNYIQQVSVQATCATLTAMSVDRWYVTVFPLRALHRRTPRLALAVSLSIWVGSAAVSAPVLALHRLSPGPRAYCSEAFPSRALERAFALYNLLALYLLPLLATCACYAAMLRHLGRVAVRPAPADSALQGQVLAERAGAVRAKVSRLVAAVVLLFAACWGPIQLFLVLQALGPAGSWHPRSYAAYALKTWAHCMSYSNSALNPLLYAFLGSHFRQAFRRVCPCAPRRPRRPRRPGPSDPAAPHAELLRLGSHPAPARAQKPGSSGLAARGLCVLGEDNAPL
Gonadotropin-releasing hormone receptor (Homo sapiens), sequence (P30968 whole entry, looked up): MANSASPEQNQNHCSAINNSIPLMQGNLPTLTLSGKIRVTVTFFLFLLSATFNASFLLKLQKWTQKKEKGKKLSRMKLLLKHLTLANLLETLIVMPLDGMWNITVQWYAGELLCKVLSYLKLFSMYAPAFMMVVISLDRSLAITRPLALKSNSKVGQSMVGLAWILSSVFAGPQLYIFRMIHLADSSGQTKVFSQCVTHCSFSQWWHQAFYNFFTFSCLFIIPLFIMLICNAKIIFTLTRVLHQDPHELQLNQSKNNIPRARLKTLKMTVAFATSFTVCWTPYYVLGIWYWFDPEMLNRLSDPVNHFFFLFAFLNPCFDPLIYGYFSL
Muscarinic acetylcholine receptor M1 (Homo sapiens), sequence (P11229 whole entry, looked up): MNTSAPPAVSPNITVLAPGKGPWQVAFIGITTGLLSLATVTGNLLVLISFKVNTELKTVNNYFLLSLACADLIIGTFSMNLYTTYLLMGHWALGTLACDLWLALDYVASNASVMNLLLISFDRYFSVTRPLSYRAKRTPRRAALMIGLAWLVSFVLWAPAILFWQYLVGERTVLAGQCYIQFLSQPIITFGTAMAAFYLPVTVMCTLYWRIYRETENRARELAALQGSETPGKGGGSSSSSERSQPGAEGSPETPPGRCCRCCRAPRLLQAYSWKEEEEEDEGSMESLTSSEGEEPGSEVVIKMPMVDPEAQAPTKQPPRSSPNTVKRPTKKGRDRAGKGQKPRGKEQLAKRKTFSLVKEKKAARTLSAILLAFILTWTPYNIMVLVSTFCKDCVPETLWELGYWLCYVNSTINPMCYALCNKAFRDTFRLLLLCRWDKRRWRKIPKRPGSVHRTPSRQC
D(2) dopamine receptor (Homo sapiens), sequence (P14416 whole entry, looked up): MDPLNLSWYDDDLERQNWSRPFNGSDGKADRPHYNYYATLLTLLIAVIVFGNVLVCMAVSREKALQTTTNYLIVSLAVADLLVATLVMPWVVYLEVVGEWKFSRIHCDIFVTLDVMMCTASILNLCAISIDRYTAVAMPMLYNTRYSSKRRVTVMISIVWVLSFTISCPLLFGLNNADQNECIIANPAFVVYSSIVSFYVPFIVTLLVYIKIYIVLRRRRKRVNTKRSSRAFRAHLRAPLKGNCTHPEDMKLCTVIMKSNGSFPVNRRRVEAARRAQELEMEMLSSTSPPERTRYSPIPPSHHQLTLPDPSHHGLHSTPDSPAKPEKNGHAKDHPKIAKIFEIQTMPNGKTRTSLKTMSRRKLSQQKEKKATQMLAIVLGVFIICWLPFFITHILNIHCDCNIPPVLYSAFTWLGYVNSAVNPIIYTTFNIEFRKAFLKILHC
Beta-2 adrenergic receptor (Homo sapiens), sequence (P07550 whole entry, looked up): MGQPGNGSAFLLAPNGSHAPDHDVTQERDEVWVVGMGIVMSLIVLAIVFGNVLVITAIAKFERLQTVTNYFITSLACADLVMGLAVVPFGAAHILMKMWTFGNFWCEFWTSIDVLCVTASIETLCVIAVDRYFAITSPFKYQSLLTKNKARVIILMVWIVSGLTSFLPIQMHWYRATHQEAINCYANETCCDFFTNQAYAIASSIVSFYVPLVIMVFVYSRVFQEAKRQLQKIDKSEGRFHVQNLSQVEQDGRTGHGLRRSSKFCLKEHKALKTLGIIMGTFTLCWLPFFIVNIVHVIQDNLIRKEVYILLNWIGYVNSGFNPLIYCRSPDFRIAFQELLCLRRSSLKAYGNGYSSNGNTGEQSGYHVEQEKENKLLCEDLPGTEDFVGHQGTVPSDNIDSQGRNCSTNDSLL
5-hydroxytryptamine receptor 2A (Homo sapiens), sequence (P28223 whole entry, looked up): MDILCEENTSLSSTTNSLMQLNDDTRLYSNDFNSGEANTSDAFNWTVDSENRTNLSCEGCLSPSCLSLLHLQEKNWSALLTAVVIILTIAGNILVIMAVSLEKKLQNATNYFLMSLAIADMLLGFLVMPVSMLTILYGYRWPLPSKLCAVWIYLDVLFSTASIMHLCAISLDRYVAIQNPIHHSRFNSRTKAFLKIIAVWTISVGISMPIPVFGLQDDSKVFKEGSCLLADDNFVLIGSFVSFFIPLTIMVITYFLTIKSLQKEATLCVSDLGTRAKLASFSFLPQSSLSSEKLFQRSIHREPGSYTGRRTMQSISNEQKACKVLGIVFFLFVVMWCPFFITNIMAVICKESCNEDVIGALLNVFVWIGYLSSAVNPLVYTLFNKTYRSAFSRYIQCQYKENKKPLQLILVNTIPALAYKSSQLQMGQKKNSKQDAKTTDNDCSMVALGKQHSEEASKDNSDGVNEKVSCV

Row | SMILES | Potency [1] | Potency [2] | Potency [3] | Potency [4] | Potency [5] | Potency [6] | Potency [7] | Potency [8] | Potency [9] | Potency [10] | Potency [11] | Potency [12] | Potency [13] | Potency [14] | Potency [15] | Potency [16] | Potency [17] | Potency [18] | Potency [19] | Potency [20]
1 | Cn1c([N+](=O)[O-])cnc1COC(N)=O | inactive | inactive | inactive | inactive | inactive | inactive | inactive | inactive | inactive | inactive | inactive | inactive | inactive | inactive | inactive | inactive |  |  |  | 
2 | OCC(O)CS (stereo not given) | inactive | inactive | inactive | inactive | inactive | inactive | inactive | inactive | inactive | inactive | inactive | inactive | inactive |  | inactive | inactive | inactive | inactive | inactive | inactive
3 | NCCOCCO | inactive | inactive | inactive | inactive | inactive | inactive | inactive | inactive | inactive | inactive | inactive | inactive | inactive | inactive | inactive | inactive | inactive | inactive | inactive | inactive
4 | Cc1ccc(C(C)C)cc1 | inactive | inactive | inactive | inactive | inactive | inactive |  | inactive | inactive | inactive | inactive | inactive | inactive | inactive | inactive | inactive | inactive | inactive | inactive | inactive
5 | Oc1ccc2ccccc2c1N=Nc1ccccc1 | 30.6 µM (active) and 21.7 µM (active) | inactive | inactive | inactive | inactive | inactive | inactive | inactive | inactive | inactive | inactive |  | inactive | inactive | inactive | inactive | inactive | 472 nM (active) and inactive |  | 
6 | C=CCCCCCCCCC(=O)O | inactive | inactive | inactive | inactive | inactive | inactive | inactive | inactive | inactive | inactive | inactive |  | inactive | inactive | inactive | inactive | inactive | inactive | inactive | inactive
7 | COC(=O)CCC(=O)OC | inactive | inactive | inactive | inactive | inactive | inactive | inactive | inactive | inactive | inactive | inactive | inactive | inactive | inactive | inactive | inactive | inactive | inactive | inactive | inactive
